Source: PubChem (National Center for Advancing Translational Sciences (NCATS))
Most compounds without a hit are left out; they make up all but 19% or so of the library.
TGFb inhibitor: inhibitors of TGF-b signaling | HepG2 CAGA-GFP TGF-b/SMAD3 reporter, GFP fluorescence, 18 h; TGF-beta stimulated, 500 pg/mL final | Potency, µM (doses to about 46.1 µM), without a hit: at the highest dose activity, negative = inhibition, most hits filed as inhibitors | actives 1.2% (n = 410,000) | AID 588855; also: potency is read from the fitted curve at half-maximal effect; % is scaled to controls: 0 for no effect and ±100 for the full control effect; nearly all actives have a fitted effect of over 65% in size
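Read-out: total well GFP (ex488/em500-530) summed from mean per-cell fluorescence. Cells: HEPG2 CAGA-GFP, 1% FBS DMEM, 18 h at 37 degrees C with 500 pg/mL final TGF-beta. Unstimulated wells served as the full-inhibition control; stimulated DMSO wells = 0%.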
DT40 TDP1 CPT: DT40-hTDP1 cell growth loss with CPT; chicken DT40 Tdp1-/-;hTDP1 cells + 20 nM CPT, ATP luminescence, 48 h; Potency, µM (series often up to 46.2 µM), for inactives: at the highest dose activity change, negative = growth inhibition, hits mostly inhibitors; actives 12% (n = 420,000); AID 686979; also: potency is read from the fitted curve at half-maximal effect; % is scaled to controls: 0 for no effect and ±100 for the full control effect; nearly all actives have a fitted effect of over 55% in size
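Cell growth measured by CellTiter-Glo luminescence after a minimum 48 h, 37 C compound exposure with 20 nM CPT in Tdp1-knockout DT40 cells stably expressing hTDP1, seeded 400/well; qHTS titration format.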
TDP1 cell noCPT: qHTS for Inhibitors of human tyrosyl-DNA phosphodiesterase 1 (TDP1): qHTS in cells in absence of CPT | DT40 Tdp1-/- hTDP1 cells, no CPT, ATP luminescence, 48 h | AID 686978, 2013 | actives 15% (n = 420,000) | Potency, µM (series often up to 46.2 µM), inactives show at the top dose activity change, negative = growth inhibition, actives largely listed as inhibitors; also: potency is read from the fitted curve at half-maximal effect; % is scaled to controls: 0 for no effect and ±100 for the full control effect; nearly all actives have a fitted effect of over 55% in size
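Compound effects on proliferation are scored in DT40 Tdp1-/-;hTDP1 cells in the absence of CPT. ATP levels (CellTiter-Glo luminescence) are recorded after a ≥48 hr, 37 °C incubation.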
TDP1 block: blocks human tyrosyl-DNA phosphodiesterase 1; recombinant TDP1, AlphaScreen DNA substrate cleavage; Potency, µM (doses to about 130 µM), inactives show top-dose activity change, negative = inhibition, most hits filed as inhibitors; actives 0.28% (n = 350,000); also: potency is read from the fitted curve at half-maximal effect; % is scaled to controls: 0 for no effect and ±100 for the full control effect; nearly all actives have a fitted effect of over 40% in size
Target sequence (Q9NUW8 whole entry, looked up): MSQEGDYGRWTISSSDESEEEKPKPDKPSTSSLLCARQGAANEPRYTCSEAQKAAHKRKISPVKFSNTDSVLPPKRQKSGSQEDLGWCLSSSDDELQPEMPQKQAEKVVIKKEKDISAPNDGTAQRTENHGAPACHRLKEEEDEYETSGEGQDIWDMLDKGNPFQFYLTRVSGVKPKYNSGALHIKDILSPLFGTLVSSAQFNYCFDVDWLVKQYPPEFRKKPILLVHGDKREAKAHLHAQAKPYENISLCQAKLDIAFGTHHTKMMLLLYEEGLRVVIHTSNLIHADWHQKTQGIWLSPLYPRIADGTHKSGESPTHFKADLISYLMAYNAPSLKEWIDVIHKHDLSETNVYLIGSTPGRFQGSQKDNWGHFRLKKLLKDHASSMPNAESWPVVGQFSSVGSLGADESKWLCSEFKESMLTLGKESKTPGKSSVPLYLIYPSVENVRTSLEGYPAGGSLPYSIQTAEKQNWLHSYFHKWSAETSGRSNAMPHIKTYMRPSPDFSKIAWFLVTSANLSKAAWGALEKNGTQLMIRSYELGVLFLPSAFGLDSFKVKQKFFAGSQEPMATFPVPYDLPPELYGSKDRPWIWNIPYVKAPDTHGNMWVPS
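Enzyme-compound mixtures sat 15 min at room temperature, followed by a 5 min reaction with 15 nM final substrate and 10 min with AlphaScreen beads. Recombinant human Tdp1 was used at 1 nM final.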
HepG2 tox: kills HepG2 cells in TGF-b inhibitor counter-screen; HepG2 CAGA-GFP viability, ATP luminescence, 18 h; Potency, µM (titrated, usually from 46.1 µM), inactives show at the top dose activity change, negative = cytotoxicity, usual class: cytotoxic; actives 0.76% (n = 410,000); AID 588856; also: potency is read from the fitted curve at half-maximal effect
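CellTiter-Glo luminescence gave cytotoxicity after 18 hours at 37 degrees C. The cells were HepG2 CAGA-GFP in 1% FBS DMEM, stimulated with 500 pg/mL TGF-beta after compound addition. %Activity was normalised to no-cell wells (complete cell-killing) and DMSO (no toxicity), and curves were fitted and classified.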
IL-1B inflam inh: blocks inflammasome-driven IL-1 beta release | THP-1 LPS/ATP IL-1B secretion, AlphaLISA, 16 h; stronger effect = lower value | activity change, % at 57.5 µM | actives 4.7% (n = 360,000) | AID 743279; in the data active = activity change below about -50%; inconclusive = mostly about -30% to -49%; also: % is scaled to controls: 0 for no effect and ±100 for the full control effect
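THP-1 cells pretreated 1 hr with compounds (up to 57.5 uM final), then stimulated with LPS (250 ng/mL final) plus ATP (1.25 mM final); secreted IL-1B measured by AlphaLISA after 16 hr, decreased signal indicating inhibition.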
* = called active by the depositor; u = inconclusive; x = no result given; [ ] = another dose, or the depositor's remark. Unless noted, calls follow the shape of the dose curve; as a rule, active = well fitted curve in the direction sought with a large enough effect; inconclusive = small, poorly fitted or top-dose-only effect, or another doubt; inactive = no such curve, though single readings can be large; an effect the other way counts as inactive or inconclusive.

SMILES	TGFb inhibitor	DT40 TDP1 CPT	TDP1 cell noCPT	TDP1 block	HepG2 tox	IL-1B inflam inh
Cc1ccc(S(=O)(=O)Nc2nc3n(n2)C(c2ccc(F)cc2)C=C(c2ccccc2)N3)cc1 (centres undefined)	30%	u	u	3%	-11%	x
CCN1CCc2nc3ccccc3c(C(=O)Nc3ccc(C#N)cc3)c2C1	0%	u	u	5%	-4%	23
C[C@H]1CN([C@@H](C)CO)S(=O)(=O)c2ccc(Br)cc2O[C@@H]1CN(C)C(=O)Cc1ccccc1	10%	u	u	x	4%	-13
CCOC(=O)C1(CCc2ccccc2)CCN(Cc2cccc3nccnc23)CC1	u	21µM*	16µM*	-8%	-42%	u
COc1cccc(/C=C(\C#N)c2nc3ccc(C)cc3[nH]2)c1	-12%	18µM*	18µM*	u	-55%	x
CCn1c(=N)c(C(=O)NCC2CCCO2)cc2c(=O)n3cc(C)ccc3nc21 (centres undefined)	4%	-2%	-1%	x	-5%	x
CN(C)c1ccc(NS(=O)(=O)c2ccc(-c3csnn3)cc2)cc1	-21%	u	13µM*	-8%	-29%	-5
O=C(CCl)N(c1ccccc1)C1CCCCC1	u	2.6µM*	2.9µM*	-3%	18µM*	-101*
CCn1cc(C(=O)NCc2ccco2)c(=O)c2cc(F)c(N3CCN(C(=O)c4ccco4)CC3)cc21	-9%	21µM*	u	40µM*	-27%	u
O=[N+]([O-])c1ccc(S(=O)(=O)N2CCN(c3ccccn3)CC2)cc1	-2%	5%	-10%	x	2%	-25
CCc1nnc(NC(=O)CCC(=O)Nc2ccccc2)s1	4%	-4%	-1%	7%	-18%	0
CC(C)NC(=O)CCCN1C(=O)CCn2nc(-c3cccn3C)cc21	-10%	-16%	4%	3%	-19%	x
COc1ccc(OC)c(N(C)S(=O)(=O)c2ccc3c(c2)NC(=O)CC(=O)N3)c1	-6%	0%	-11%	1%	0%	x
COC(=O)/C=C1/SC(=Nc2ccc(Cl)c(Cl)c2)NC1=O	0%	2%	-29%	0%	-35%	-8
Cc1ccc(/C=N/Nc2nc(N3CCOCC3)nc(N3CCOCC3)n2)o1	-1%	-13%	u	7%	1%	-20
CCc1cc(/C(Cc2csc(C)n2)=N/O)c(O)cc1O	u	u	23µM*	5%	6%	-7
O=C1C=C(NCCO)C(=O)c2cnccc21	x	x	x	3%	x	x
COc1ccc(CCNC(=O)c2cc(-c3ccccn3)nc3ccccc23)cc1	7%	u	u	2%	-18%	5
COc1ccc(N(CC(=O)NCCc2ccc(C)cc2)S(=O)(=O)c2c(C)noc2C)cc1	-24%	21µM*	u	0%	-22%	-11
O=P(O)(O)C(O)(Cc1cccnc1)P(=O)(O)O	x	2%	-3%	2%	x	x
CC1(C)CC(=O)C=C(N2CCNCC2)C1	7%	-1%	14%	-4%	-6%	-14
CNC(=O)c1ccc(Nc2nnc(-c3ccc(C)c(S(=O)(=O)N4CCOCC4)c3)c3ccccc23)cc1	3%	21µM*	7.3µM*	6%[2.28 µM]	-25%	x
Cc1cccc(C2=NOC(=O)/C2=C\c2ccccc2F)c1	-5%	-24%	2.6µM*	-2%	1%	26
COc1ccc(CCN(C)C(=O)Cc2ccc(-c3ccccc3)cc2)cc1OC	-1%	18µM*	16µM*	6%	-6%	-55*
Fc1ccc(CCn2c(Cn3c(-c4cnccn4)nc4ccccc43)nc3ccccc32)cc1	x	-42%	-48%	x	x	-26
SMILES	TGFb inhibitor	DT40 TDP1 CPT	TDP1 cell noCPT	TDP1 block	HepG2 tox	IL-1B inflam inh
Cc1ccc(C(=O)N/N=C\c2ccc([N+](=O)[O-])s2)cn1	-24%	10µM*	12µM*	3%	-7%	-5
COc1ccc([N+](=O)[O-])cc1NC(=O)C(C)Sc1nc(C)c(C)c(C)n1 (centres undefined)	0%	u	23µM*	6%	10%	-1
CS(=O)c1nc(-c2ccc(Br)cc2)cc(-c2ccccc2)c1C#N (centres undefined)	-8%	1.8µM*	2.6µM*	5%	-7%	-70*
Cc1nnsc1S(=O)c1ccc(F)cc1 (centres undefined)	0%	-8%	15%	x	2%	-50*
COc1ccc(/C=N/n2cnn(Cc3ccccc3Cl)c2=S)cc1OC	-1%	u	u	6%	0%	-55*
COC(=O)c1ccc(CSc2ccc3nnc(-c4ccccn4)n3n2)o1	1%	-13%	u	-2%	-9%	10
Cn1cccc1/C=C1\SC(=Nc2ccccc2)NC1=O	u	2.9µM*	2.3µM*	3%	-2%	140
NC(=O)COc1ccccc1	21%	2%	-4%	x	7%	-5
O=C(N/N=C/c1cn(-c2cccs2)nc1-c1ccccc1)c1ccccc1O	11µM*	13µM*	8.2µM*	-3%	-47%	77
COc1cccc(-c2ccc3ncnc(NCc4cnc(C)cn4)c3c2)c1	x	23µM*	15µM*	x	x	x
CCCCN(C)CCCNC(=O)c1cn(CC)c2ccc(S(=O)(=O)N3CCc4ccccc4C3)cc2c1=O	u	21µM*	23µM*	5%	-27%	-63*
Cc1cccc(N2CCN(C(=O)NC3CCCCC3)CC2)c1C	u	u	-19%	x	-41%	-56*
CCOC(=O)C(C)(C)N(Cc1cccc(C)c1)S(=O)(=O)c1cccc([N+](=O)[O-])c1	u	u	u	6%	-34%	1
